Measurements reported in PubChem BioAssay AID904 (National Center for Advancing Translational Sciences (NCATS), 2007).
The whole screen tested about 55,000 compounds, of which about 530 (0.96%) were called active. Inconclusive results (about 7%) are left out. This is one part of a sample in which actives are shown more often than they occur. The call rests on the fitted dose curve; in most records, active means well fitted cell-killing curve with a large enough effect; inconclusive means small, poorly fitted or top-dose-only effect; inactive means no such curve, though single readings can be large or run the other way.

Assay: qHTS Screen for Compounds that Selectively Target Cancer Cells with p53 Mutations: Cytotoxicity of p53 Null Cells at the Nonpermissive Temperature; further: nearly all actives have a fitted effect of over 50% in size;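 on activity, negative = cell killing: 0% = DMSO only and -100% = full killing by 100 µM tamoxifen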
Conditions: H1299 p53-null (neo) cells, 39C, ATPlite viability, 24 h; series mostly up to 46.1 µM; activity, negative = cell killing: at the top concentration
In short: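 Concentration-response (up to 46 uM) was run for 24 h at the nonpermissive 39C on H1299-p53A138V or H1299-neo cells. ATP content was measured with ATPlite luminescence. AC50 values were Hill-modeled after normalizing between DMSO and 100 uM tamoxifen killing.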
Potency means the concentration at half of the fitted maximal effect.

Q: With `Cc1ccc(Nc2c(-c3ccc(C)s3)nc3ccccn23)cc1` as the compound, how does the “activity, negative = cell killing” value read?
A: The value was -7.56% (inactive).

Q: With `COCCN(Cc1ccco1)C(=O)Cn1ncc2c([nH]c3ccccc32)c1=O` as the compound, how does the “activity, negative = cell killing” value read?
A: Its value is -13.3% (inactive).

Q: With `CCc1ccc(CNC(=O)c2cc3cc4ccc(OC)cc4nc3o2)cc1` as the compound, how does the “activity, negative = cell killing” value read?
A: The value was -17.3% (inactive).

Q: Which “activity, negative = cell killing” value does the source give for `Cc1c(Cl)cccc1NC(=O)c1noc2c1CCCC2` here?
A: Its value is -12.7% (inactive).

Q: With `O=C(Nc1ccc2c(c1)OCO2)c1cc(-c2cccc(Cl)c2)on1` as the compound, how does the “activity, negative = cell killing” value read?
A: Its value is -4.53% (inactive).

Q: For `CCOC(=O)c1ccc(NC(=O)Cn2c(=O)cc(C)c3c(C)nn(-c4cccc(F)c4)c32)cc1`, which “activity, negative = cell killing” value is on record?
A: The value was -0.639% (inactive).

Q: Which “activity, negative = cell killing” value does the source give for `O=C(NCc1ccccc1)c1cccc(NC(=O)N2CCSc3ncccc32)c1` here?
A: Its value is 4.35% (inactive).

Q: With `Cc1c(NC(=O)C(C)(C)C)cccc1-c1nc2ccccc2s1` as the compound, how does the Potency read?
A: Its Potency is 15.8 µM (active).

Q: With `O=C(CN1C(=O)CCn2nc(-c3ccccc3)cc21)NCc1ccccc1` as the compound, how does the “activity, negative = cell killing” value read?
A: The value was -23.9% (inactive).

Q: Which “activity, negative = cell killing” value does the source give for `CC(NC(=S)Nc1ccccc1)C1COc2ccccc2O1` (centres undefined) here?
A: Its value is -2.56% (inactive).

Q: With `CCOc1ccc(NC(=O)c2ncoc2-c2ccco2)cc1` as the compound, how does the Potency read?
A: The Potency was 5.01 µM (active).

Q: For `CCN1CCN(C(=O)C2(NC(=O)Nc3cccc(F)c3)CCCCC2)CC1`, which “activity, negative = cell killing” value is on record?
A: The value was -11.5% (inactive).

Q: For `O=C(ON=C1CCN(S(=O)(=O)c2ccccc2)CC1)c1ccc(Cl)cc1`, which “activity, negative = cell killing” value is on record?
A: Its value is 19.7% (inactive).

Q: Which “activity, negative = cell killing” value does the source give for `COc1ccc(OC)c(NC(=O)CSC2=Nc3ccccc3C3=NC(CC(=O)NCCc4ccccc4)C(=O)N23)c1` (centres undefined) here?
A: The value was 11.4% (inactive).

Q: With `Cc1ccc(S(=O)(=O)N2CCN(CC(=O)N/N=C/c3cc([N+](=O)[O-])ccc3Cl)CC2)cc1` as the compound, how does the “activity, negative = cell killing” value read?
A: Its value is 17.1% (inactive).

Q: With `Cc1ccc(OCC(=O)OCc2cc(=O)n3nc(C4CC4)sc3n2)cc1` as the compound, how does the “activity, negative = cell killing” value read?
A: The value was -8.09% (inactive).

Q: With `Cc1ccc(NC(=O)C(=O)NCc2ccc(/C=N/NC(=O)c3c(C)nc4cc(C)ccn34)o2)cc1` as the compound, how does the “activity, negative = cell killing” value read?
A: The value was 8.36% (inactive).

Q: With `COc1ccc(OCCCn2c(C3CC(=O)N(c4ccc(F)cc4)C3)nc3ccccc32)cc1` (centres undefined) as the compound, how does the “activity, negative = cell killing” value read?
A: Its value is -24.9% (inactive).

Q: With `CCc1ccccc1N1C(=O)CN(S(=O)(=O)CC)CC1(C)C(=O)NC1CCCCC1` (centres undefined) as the compound, how does the “activity, negative = cell killing” value read?
A: Its value is 2.03% (inactive).

Q: With `Cc1ccc(-c2nnc(Nc3ccc(OCC(N)=O)cc3)c3ccccc23)cc1S(=O)(=O)NCC1CCCO1` (centres undefined) as the compound, how does the Potency read?
A: The Potency was 12.6 µM (active).

Q: For `COc1ccc2c(c1)c(N1CCCC1=O)c(C(=O)Nc1ccccc1C(F)(F)F)n2C`, which “activity, negative = cell killing” value is on record?
A: The value was -2.55% (inactive).

Q: With `CCC(=O)N1c2ccccc2CC1C(=O)N1CCN(c2ccccc2F)CC1` (centres undefined) as the compound, how does the “activity, negative = cell killing” value read?
A: Its value is -6.5% (inactive).

Q: Which “activity, negative = cell killing” value does the source give for `O=C(Nc1cccc(F)c1)c1coc(=O)c(Br)c1` here?
A: Its value is 22% (inactive).

Q: For `COc1ccc(Cl)cc1NC(=O)CNc1ccccc1F`, which activity, negative = cell killing is on record?
A: Its activity, negative = cell killing is 28.8% [at 1.84 µM] (inactive).

Q: For `COCCn1c(SCC(=O)c2cc(C)ccc2C)nc2cc(C(=O)NC3CCCC3)ccc2c1=O`, which “activity, negative = cell killing” value is on record?
A: Its value is 10.6% (inactive).

Q: Which “activity, negative = cell killing” value does the source give for `CCc1ccccc1N(C)C(=O)C1CCCN(c2ncnc3onc(-c4ccc(F)cc4)c23)C1` (centres undefined) here?
A: Its value is -13.8% (inactive).

Q: With `CC(C)NC(=S)N1CCN(C(c2ccccc2)c2ccccc2)CC1` as the compound, how does the activity, negative = cell killing read?
A: The activity, negative = cell killing was 2.42% [at 1.84 µM] (inactive).

Q: Which “activity, negative = cell killing” value does the source give for `Cc1ccc(C(=O)Nc2ccc3[nH]c(=O)c(=O)[nH]c3c2)cc1` here?
A: Its value is 16.2% (inactive).

Q: Which “activity, negative = cell killing” value does the source give for `O=C(NCCc1ccc(Cl)cc1)c1ccc2nc(CCc3ccccc3)oc2c1` here?
A: The value was 0.294% (inactive).

Q: Which “activity, negative = cell killing” value does the source give for `O=C(N/N=C/c1cccc([N+](=O)[O-])c1)C1CC(=O)N(c2ccc(Br)cc2)C1` (centres undefined) here?
A: The value was 32.2% (inactive).

Q: With `Cc1c(NC(=O)c2cc(-c3ccc(Br)cc3)on2)c(=O)n(-c2ccccc2)n1C` as the compound, how does the “activity, negative = cell killing” value read?
A: Its value is 16.8% (inactive).

Q: Which “activity, negative = cell killing” value does the source give for `Cc1cc(C)c(NC(=O)c2oc3ccccc3c2COc2ccccc2)c(C)c1` here?
A: Its value is 16.4% (inactive).

Q: With `CC(=O)Nc1ccc(S(=O)(=O)N2CCN(c3ccc([N+](=O)[O-])c(NCCN4CCOCC4)c3)CC2)cc1` as the compound, how does the “activity, negative = cell killing” value read?
A: The value was 12.1% (inactive).

Q: Which “activity, negative = cell killing” value does the source give for `CCC(CC)C(=O)N1CCc2cc(OC)c(OC)cc2C1COc1ccc(F)cc1` (centres undefined) here?
A: The value was 35.1% (inactive).

Q: For `Cc1ccccc1NC(=O)c1c(NC(=O)c2ccccc2F)sc2c1CCC(C)C2` (centres undefined), which “activity, negative = cell killing” value is on record?
A: The value was 3.45% (inactive).

Q: With `CCOC(=O)/C(C#N)=C/c1ccc(N2CCN(Cc3ccccc3)CC2)cc1` as the compound, how does the activity, negative = cell killing read?
A: Its activity, negative = cell killing is 2.74% [at 1.84 µM] (inactive).

Q: Which activity, negative = cell killing does the source give for `CNc1ccc(NC(C)=O)cc1[N+](=O)[O-]` here?
A: Its activity, negative = cell killing is -11.3% [at 1.84 µM] (inactive).

Q: Which “activity, negative = cell killing” value does the source give for `Cc1cccc(NC(=O)CSc2ncc(-c3ccccc3)[nH]2)c1C` here?
A: Its value is 0.286% (inactive).

Q: With `CCc1nnc(SCC(=O)Nc2cc(OC)ccc2OC)nc1CC` as the compound, how does the “activity, negative = cell killing” value read?
A: Its value is -14.4% (inactive).

Q: With `O=C(CSc1ccc(C(F)(F)F)cc1[N+](=O)[O-])NCCOc1ccccc1` as the compound, how does the “activity, negative = cell killing” value read?
A: The value was 3.3% (inactive).

Q: Which “activity, negative = cell killing” value does the source give for `COc1ccccc1NC(=O)c1cc(S(=O)(=O)NCCc2ccccc2)ccc1F` here?
A: The value was 10.5% (inactive).

Q: Which “activity, negative = cell killing” value does the source give for `Cc1nn(Cc2ccc(F)cc2)c(C)c1NC(=O)c1cc(CC(C)C)on1` here?
A: The value was 2.53% (inactive).

Q: With `COc1cccc(CNC(=O)Cn2c(=O)c3cccn3c3ccc(F)cc32)c1OC` as the compound, how does the “activity, negative = cell killing” value read?
A: Its value is 10.8% (inactive).

Q: For `COC(=O)c1ccccc1NC(=O)Cn1c(=O)n(-c2cccc(C(F)(F)F)c2)c(=O)c2c(C)c(C)sc21`, which “activity, negative = cell killing” value is on record?
A: The value was -6.26% (inactive).

Q: With `COc1cc(Nc2nc(-c3ccc(OC)c(OC)c3)nc3ccccc23)cc(OC)c1` as the compound, how does the Potency read?
A: The Potency was 14.1 µM (active).

Q: With `Clc1ccc(-n2nnnc2-c2cnc(-c3ccccn3)nc2-c2cccs2)cc1` as the compound, how does the “activity, negative = cell killing” value read?
A: Its value is -18.6% (inactive).

Q: Which “activity, negative = cell killing” value does the source give for `CC(=O)c1sc(N2C(=O)c3oc4ccccc4c(=O)c3C2c2ccc(C)cc2)nc1C` (centres undefined) here?
A: The value was -20.5% (inactive).

Q: With `COc1cc(OC)c(C(=O)Nc2ccccc2-c2ccccc2)cc1OC` as the compound, how does the activity, negative = cell killing read?
A: The activity, negative = cell killing was 18.9% [at 1.84 µM] (inactive).

Q: With `CCC1CCCCN1C(=S)Nc1ccc(SC(F)F)cc1` (centres undefined) as the compound, how does the “activity, negative = cell killing” value read?
A: The value was -0.151% (inactive).

Q: For `COc1ccccc1-c1cc(C(F)(F)F)nc(S(=O)(=O)CCCC(=O)Nc2cc(C)ccc2O)n1`, which Potency is on record?
A: The Potency was 22.4 µM (active).

Q: Which “activity, negative = cell killing” value does the source give for `COc1cc(C(=O)NCCc2csc3nc(-c4ccccc4C)nn23)cc(OC)c1OC` here?
A: Its value is -2.62% (inactive).

Q: With `CSc1nc(Nc2ccc(F)cc2)cc(-c2ccccc2)n1` as the compound, how does the Potency read?
A: Its Potency is 15.8 µM (active).

Q: For `CCOc1ccc(NC(=O)CN(Cc2ccccc2)S(=O)(=O)c2ccc(Cl)cc2)cc1`, which “activity, negative = cell killing” value is on record?
A: Its value is -6.25% (inactive).

Q: Which “activity, negative = cell killing” value does the source give for `CCCS(=O)(=O)Nc1cccc(-c2cn3ccsc3n2)c1` here?
A: Its value is -16.7% (inactive).

Q: With `Cc1nn(-c2ccccc2)c(Cl)c1/C=C/C(=O)c1ccc(O)cc1` as the compound, how does the “activity, negative = cell killing” value read?
A: The value was 23.1% (inactive).

Q: Which “activity, negative = cell killing” value does the source give for `CCCC(=O)Nc1cc(C(=O)NCc2ccc(OC)cc2)ccc1S(=O)(=O)c1ccc(Cl)cc1` here?
A: Its value is 0.688% (inactive).

Q: For `CCn1c(CNC(=O)c2ccccc2)nnc1SCC(=O)N1CCN(c2ccccc2)CC1`, which “activity, negative = cell killing” value is on record?
A: The value was 6.06% (inactive).

Q: With `Cc1ccc(OCCSc2nc(-c3cccs3)nc3cc(=O)[nH]n23)cc1Cl` as the compound, how does the “activity, negative = cell killing” value read?
A: The value was 10.9% (inactive).

Q: For `COc1ccc(-c2cc3ccc(OCc4nn[nH]n4)cc3oc2=O)cc1`, which Potency is on record?
A: Its Potency is 10 µM (active).

Q: With `Cc1ccc(CN(C(=O)COc2ccc(Cl)cc2C)C2CCS(=O)(=O)C2)o1` (centres undefined) as the compound, how does the “activity, negative = cell killing” value read?
A: The value was 1.18% (inactive).

Q: For `O=C(Cc1cccs1)Nc1nnc(SCc2ccc(F)cc2)s1`, which “activity, negative = cell killing” value is on record?
A: The value was 5.89% (inactive).

Q: With `Cc1ccc(Nc2nnc(-c3ccc(C)c(S(=O)(=O)N4CCCCC4)c3)c3ccccc23)cc1` as the compound, how does the “activity, negative = cell killing” value read?
A: The value was 4.35% (inactive).

Q: For `CCCCCCCCC(=O)NCCOc1ccccc1`, which “activity, negative = cell killing” value is on record?
A: Its value is 25.4% (inactive).

Q: With `COc1cc(Cl)c(C)cc1NC(=O)CCc1nc2cccnc2n1Cc1cccs1` as the compound, how does the “activity, negative = cell killing” value read?
A: Its value is 22.6% (inactive).

Q: For `Cc1ccc(CCNC(=O)c2ccc(CS(=O)(=O)Cc3cccc(C)c3)o2)cc1`, which “activity, negative = cell killing” value is on record?
A: Its value is 14.9% (inactive).

Q: With `COc1ccc(CNC(=O)c2ccc3c(O)c(S(=O)(=O)c4ccccc4)c(=O)[nH]c3c2)cc1` as the compound, how does the “activity, negative = cell killing” value read?
A: Its value is -10.1% (inactive).

Q: For `Cc1nc2sc(C)c(C)n2c(=O)c1S(=O)(=O)NCCc1ccc(Cl)cc1`, which “activity, negative = cell killing” value is on record?
A: The value was -2.74% (inactive).

Q: For `COc1cc(-c2cc3n(C)c(C)c(CCC(=O)Nc4ccc(F)cc4)c(=O)n3n2)cc(OC)c1OC`, which “activity, negative = cell killing” value is on record?
A: Its value is -1.61% (inactive).

Q: For `O=C(CC(NCc1cccnc1)C(=O)O)Nc1ccc(O)cc1` (centres undefined), which “activity, negative = cell killing” value is on record?
A: The value was 2.24% (inactive).
